In PubChem BioAssay AID2157 (National Center for Advancing Translational Sciences (NCATS), 2009):
Inconclusive results are not listed. A number with no mark means an inactive call. The source made the active and inactive calls. The call rests on the fitted dose curve; in most records, active means well fitted inhibition curve with a large enough effect; inconclusive means small, poorly fitted or top-dose-only effect; inactive means no such curve, though single readings can be large or run the other way.

The molecules below were run against Polyunsaturated fatty acid lipoxygenase ALOX15 (Homo sapiens) (UniProt P16050) (assay: Confirmation qHTS Assay for Inhibitors of 15-hLO (15-human lipoxygenase)). Settings: purified enzyme, xylenol orange hydroperoxide absorbance; max response: stronger effect = lower value.
Polyunsaturated fatty acid lipoxygenase ALOX15 (Homo sapiens), sequence (P16050 whole entry, looked up): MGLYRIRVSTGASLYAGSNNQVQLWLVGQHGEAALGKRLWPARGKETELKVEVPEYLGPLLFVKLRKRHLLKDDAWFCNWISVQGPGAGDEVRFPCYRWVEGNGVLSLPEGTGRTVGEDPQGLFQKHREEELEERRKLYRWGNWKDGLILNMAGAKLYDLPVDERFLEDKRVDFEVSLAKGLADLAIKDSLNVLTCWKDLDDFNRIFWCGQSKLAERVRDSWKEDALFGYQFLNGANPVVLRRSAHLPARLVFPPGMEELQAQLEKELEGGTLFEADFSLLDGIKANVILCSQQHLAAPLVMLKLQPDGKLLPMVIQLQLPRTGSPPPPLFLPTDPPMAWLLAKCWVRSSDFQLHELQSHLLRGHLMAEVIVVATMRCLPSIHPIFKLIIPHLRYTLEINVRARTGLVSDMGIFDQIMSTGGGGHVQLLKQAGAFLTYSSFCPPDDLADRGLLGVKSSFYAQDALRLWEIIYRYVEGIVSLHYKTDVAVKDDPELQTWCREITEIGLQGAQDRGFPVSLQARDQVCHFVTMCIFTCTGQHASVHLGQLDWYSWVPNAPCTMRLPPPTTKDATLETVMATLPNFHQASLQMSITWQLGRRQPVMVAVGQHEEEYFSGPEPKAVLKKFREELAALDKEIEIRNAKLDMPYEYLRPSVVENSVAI
Excerpt: Assay Provider: Holman, T.R., University of California, Santa Cruz Screening Center PI: Austin, Christopher P. Screening Center: NIH Chemical Genomics Center Human lipoxygenase 15hLO-1 is a member of the closely related lipoxygenase family of enzymes which catalyze the site-specific oxidation of arachidonic acid to various hormone precursor molecules and as such is a candidate for drug development in a variety of disease areas, such as cancer and inflammation. Inhibition of 15hLO-1 activity was screened by utilizing arachidonic acid as a substrate. The extent of hydroperoxide product formation was measured by a secondary chromogenic reaction in which xylenol orange (XO, Sigma-Aldrich, cat. number 39,818-7) reacts with the ferric ions produced from the reaction between the hydroperoxide and ferrous ions. The Fe(III)-XO complex is characterized with red-shifted absorbance at 560 nm. A purified preparation of human 15hLO-1 was supplied by Professor Ted Holman, University of California, Santa Cruz. This assay includes some confirmation and follow-up compounds for related primary screening assay AID 887.
Assay Protocol: Buffer: 25 mM Hepes pH 7.5, 0.01% Triton X-100. Reagents/Controls: Buffer in columns 3 and 4 as negative control (no enzyme). Substrate solution: 50 uM arachidonic acid (Sigma-Aldrich, St. Louis, MO) final concentration dispensed throughout the plate. Enzyme: 40 nM 15hLO-1 final concentration in columns 1, 2, 5-48. Column 1 is neutral (100% activity). Column 2 contained pin-transferred titration of NDGA (nordihidroguaiaretic acid, Sigma-Aldrich, N 5023, top concentration 10 mM in DMSO, then 1:2 dilution in duplicate). (Dilution factor: 23 nL into 4 uL.) Chromogenic detection reagent (divalent iron/xylenol orange, Fe-XO): 200 uM xylenol orange plus 300 uM ferrous ammonium sulfate prepared freshly in 50 mM sulfuric acid. Assay Steps: Three uL of enzyme were dispensed to 1536-well Greiner black clear bottom plates. Compounds and controls (23 nL) were transferred via Kalypsys PinTool. The plates were incubated for 15 min at room temperature, and then 1 uL of substrate solution was added to start the reaction. After room temperature incubation for 6 minutes, 4 uL of Fe-XO solution was added to each well followed by a short spin (1000 rpm, 15 sec) and the plates were then incubated for 30 min. The absorbance at 405 and 573 nm were measured using ViewLux (Perkin-Elmer) High-throughput CCD imager and absorbance protocol settings. The 573-to-405 absorbance ratio was used to compute reaction progress.

Compound	max response	Potency
O=C(Nc1nnc(-c2ccccc2)o1)c1ccc(Cl)cc1	-12.7%	–
Cc1cc(Nc2nnnn2-c2ccccc2)n(-c2ccc(Cl)cc2)n1	-13%	–
c1csc(C2Nc3cccc4cccc(c34)N2)c1	–	8.91 µM (active)
CCCCn1c(Cc2ccccc2)n[nH]c1=S	-14.5%	–
Cc1c(N/C=C/C(=O)c2cccs2)c(=O)n(-c2ccccc2)n1C	-25.2%	–
COc1ccc(NC(=O)CSc2nc(O)cc(=O)n2-c2ccccc2OC)cc1	-13.4%	–
O=C1C2C3CCCC3=C3CCCC3C2C(=O)N1c1cccc(Cl)c1 (configuration not stated)	–	14.1 µM (active)
O=C(Cc1cc(=O)[nH][nH]1)N/N=C/C=C/c1ccccc1	-11.2%	–
Clc1ccc(-c2nnc(C3CCCCC3)o2)cc1	-10.3%	–
O=C(Nc1nnc(-c2ccco2)s1)C1CCCCC1	-11.3%	–
Oc1ccc2ccccc2c1CNc1cnc2ccccc2c1	–	14.1 µM (active)
COC(=O)c1ccc2c(c1)C(=O)N(C1CCCCC1)C2=O	-13.1%	–
Cc1noc(C)c1-c1nc(N(C)Cc2ccco2)c2ccccc2n1	-25.4%	–
COc1cccc(-c2nccc(NCc3ccccc3OC)n2)c1	–	11.2 µM (active)
O=C(c1ccncc1)N1CCC2(CCCN(Cc3nccs3)C2)CC1	-6.92%	–
NC(=O)c1cccc2c3c([nH]c12)CCCC3	–	10 µM (active)
COc1ccc(OC)c(NC(=O)NC2(C(F)(F)F)Oc3ccccc3O2)c1	-7.82%	–
Cc1ccc(OCC(=O)Nc2ccc(N3CCCC3)cc2)cc1C	–	15.8 µM (active)
O=C(C1=C(O)C(=O)N(Cc2ccco2)C1c1cccnc1)c1cc2ccccc2o1 (configuration not stated)	-10.1%	–

Compound	max response	Potency
COc1ccccc1CNc1ncncc1-c1ccoc1	–	11.2 µM (active)
CN(C)CCC(=O)c1ccc(Cl)cc1	-16.6%	–
CCOC(=O)c1c(NC(=O)CN2CCOCC2)sc2c1CCCC2	–	31.6 µM (active)
O=C(Nc1nc2n(n1)C(c1ccccc1)CC(c1ccc(Cl)cc1)N2)c1ccco1 (configuration not stated)	-20.1%	–
COCCSc1ccccc1C(=O)NCc1ccco1	-26.5%	–
CCOc1ccc(NS(=O)(=O)c2ccc3[nH]cc(C(=O)N(CC)CC)c(=O)c3c2)cc1	-12.4%	–
Clc1ccc(NNc2ccnc3cc(Cl)ccc23)cc1	-9.48%	–
CC(=O)NCCNc1ncncc1-c1ccc(N(C)C)cc1	-61.2%	–
Cc1ccc(-c2ccc(/C=C3\C(=O)ON=C3c3ccccc3)o2)c([N+](=O)[O-])c1	–	2.51 µM (active)
CCC(=O)N(Cc1cc(=O)[nH]c2ccccc12)C1CCCCC1	-6.49%	–
CCCC(=O)NC(c1ccco1)c1cc(Cl)c2cccnc2c1O (configuration not stated)	-17.9%	–
COc1cccc(-c2nc(NC3CCNCC3)c3ccccc3n2)c1	-13.6%	–
Cc1cccc(CNc2ncnc3ccc(-c4ccc5c(c4)OCO5)cc23)c1	-24.2%	–
COC(=O)c1ccc(C(=S)N2CCOCC2)cc1	–	15.8 µM (active)
O=C(Nc1cccc(F)c1)N1CCCC2(CCN(C(=O)c3ccco3)CC2)C1	-7.24%	–
Cc1cc(/C=N/NC(=O)Cn2c3ccccc3c(=O)c3ccccc32)c(C)n1-c1ccccc1	–	11.2 µM (active)
CN1CCN(C(c2cccnc2)c2ccc3cccnc3c2O)CC1 (configuration not stated)	-27.2%	–
COc1ccccc1-n1c(SCC(=O)Nc2ccc(C)cc2)nc(O)cc1=O	-8.11%	–
